# Hits are enriched below; roughly 0.83% of the tested compounds scored in any of these assays.
# GLS inh: blocks human kidney-isoform glutaminase activity. GLS enzymatic activity, qHTS titration. Potency, µM (doses to about 45.5 µM), for the others: at the highest dose activity change, negative = inhibition, hits mostly inhibitors. actives 0.21% (n = 410,000); active = well fitted inhibition curve with a large enough effect; inconclusive = small, poorly fitted or top-dose-only effect, or another doubt; inactive = no such curve, though single readings can be large or run the other way; note: potency is the fitted concentration of half-maximal effect; % is set by controls: 0 for no effect and ±100 for the full control effect
#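 Compounds were pin-transferred onto hKGA, after which L-glutamine (1 mM solution) and a detection mix of glutamate oxidase, HRP and Amplex Red were added. Initial and 30 min RT fluorescence reads were collected.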
# Six1-Eya2 blk: Six1/Eya2 interaction inhibition. AID 651725. Q15475+O00167. activity change, % (test concentration not listed). AlphaScreen GST-Six1/His-Eya2 binding, biochemical; hits give low values. actives 0.56% (n = 360,000); note: % is set by controls: 0 for no effect and ±100 for the full control effect
#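 AlphaScreen with GST-Six1 and His-Eya2 (5X mix: 250 nM and 500 nM), glutathione donor and nickel acceptor beads; buffer 50 mM Tris pH 8.0, 300 mM NaCl, 1 mM TCEP; 1 h at 37 C in the dark.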
# CXXC DNA block: MLL CXXC-DNA interaction inhibition; Potency, µM (doses to about 115 µM), for inactives: at the top dose activity change, negative = inhibition, usual class: inhibitors; actives 0.037% (n = 290,000); MLL-CXXC / FITC-HOXA9 DNA fluorescence polarization; AID 2662; Q03164; active = well fitted inhibition curve with a large enough effect in the polarisation, with a control signal flat, not every such curve was filed as active; inconclusive = small, poorly fitted or top-dose-only effect, or effect the other way, or a change in a side signal; inactive = no such curve, though single readings can be large or run the other way; the % refers to the polarisation; note: potency is the fitted concentration of half-maximal effect
# Target sequence (Q03164 whole entry, looked up): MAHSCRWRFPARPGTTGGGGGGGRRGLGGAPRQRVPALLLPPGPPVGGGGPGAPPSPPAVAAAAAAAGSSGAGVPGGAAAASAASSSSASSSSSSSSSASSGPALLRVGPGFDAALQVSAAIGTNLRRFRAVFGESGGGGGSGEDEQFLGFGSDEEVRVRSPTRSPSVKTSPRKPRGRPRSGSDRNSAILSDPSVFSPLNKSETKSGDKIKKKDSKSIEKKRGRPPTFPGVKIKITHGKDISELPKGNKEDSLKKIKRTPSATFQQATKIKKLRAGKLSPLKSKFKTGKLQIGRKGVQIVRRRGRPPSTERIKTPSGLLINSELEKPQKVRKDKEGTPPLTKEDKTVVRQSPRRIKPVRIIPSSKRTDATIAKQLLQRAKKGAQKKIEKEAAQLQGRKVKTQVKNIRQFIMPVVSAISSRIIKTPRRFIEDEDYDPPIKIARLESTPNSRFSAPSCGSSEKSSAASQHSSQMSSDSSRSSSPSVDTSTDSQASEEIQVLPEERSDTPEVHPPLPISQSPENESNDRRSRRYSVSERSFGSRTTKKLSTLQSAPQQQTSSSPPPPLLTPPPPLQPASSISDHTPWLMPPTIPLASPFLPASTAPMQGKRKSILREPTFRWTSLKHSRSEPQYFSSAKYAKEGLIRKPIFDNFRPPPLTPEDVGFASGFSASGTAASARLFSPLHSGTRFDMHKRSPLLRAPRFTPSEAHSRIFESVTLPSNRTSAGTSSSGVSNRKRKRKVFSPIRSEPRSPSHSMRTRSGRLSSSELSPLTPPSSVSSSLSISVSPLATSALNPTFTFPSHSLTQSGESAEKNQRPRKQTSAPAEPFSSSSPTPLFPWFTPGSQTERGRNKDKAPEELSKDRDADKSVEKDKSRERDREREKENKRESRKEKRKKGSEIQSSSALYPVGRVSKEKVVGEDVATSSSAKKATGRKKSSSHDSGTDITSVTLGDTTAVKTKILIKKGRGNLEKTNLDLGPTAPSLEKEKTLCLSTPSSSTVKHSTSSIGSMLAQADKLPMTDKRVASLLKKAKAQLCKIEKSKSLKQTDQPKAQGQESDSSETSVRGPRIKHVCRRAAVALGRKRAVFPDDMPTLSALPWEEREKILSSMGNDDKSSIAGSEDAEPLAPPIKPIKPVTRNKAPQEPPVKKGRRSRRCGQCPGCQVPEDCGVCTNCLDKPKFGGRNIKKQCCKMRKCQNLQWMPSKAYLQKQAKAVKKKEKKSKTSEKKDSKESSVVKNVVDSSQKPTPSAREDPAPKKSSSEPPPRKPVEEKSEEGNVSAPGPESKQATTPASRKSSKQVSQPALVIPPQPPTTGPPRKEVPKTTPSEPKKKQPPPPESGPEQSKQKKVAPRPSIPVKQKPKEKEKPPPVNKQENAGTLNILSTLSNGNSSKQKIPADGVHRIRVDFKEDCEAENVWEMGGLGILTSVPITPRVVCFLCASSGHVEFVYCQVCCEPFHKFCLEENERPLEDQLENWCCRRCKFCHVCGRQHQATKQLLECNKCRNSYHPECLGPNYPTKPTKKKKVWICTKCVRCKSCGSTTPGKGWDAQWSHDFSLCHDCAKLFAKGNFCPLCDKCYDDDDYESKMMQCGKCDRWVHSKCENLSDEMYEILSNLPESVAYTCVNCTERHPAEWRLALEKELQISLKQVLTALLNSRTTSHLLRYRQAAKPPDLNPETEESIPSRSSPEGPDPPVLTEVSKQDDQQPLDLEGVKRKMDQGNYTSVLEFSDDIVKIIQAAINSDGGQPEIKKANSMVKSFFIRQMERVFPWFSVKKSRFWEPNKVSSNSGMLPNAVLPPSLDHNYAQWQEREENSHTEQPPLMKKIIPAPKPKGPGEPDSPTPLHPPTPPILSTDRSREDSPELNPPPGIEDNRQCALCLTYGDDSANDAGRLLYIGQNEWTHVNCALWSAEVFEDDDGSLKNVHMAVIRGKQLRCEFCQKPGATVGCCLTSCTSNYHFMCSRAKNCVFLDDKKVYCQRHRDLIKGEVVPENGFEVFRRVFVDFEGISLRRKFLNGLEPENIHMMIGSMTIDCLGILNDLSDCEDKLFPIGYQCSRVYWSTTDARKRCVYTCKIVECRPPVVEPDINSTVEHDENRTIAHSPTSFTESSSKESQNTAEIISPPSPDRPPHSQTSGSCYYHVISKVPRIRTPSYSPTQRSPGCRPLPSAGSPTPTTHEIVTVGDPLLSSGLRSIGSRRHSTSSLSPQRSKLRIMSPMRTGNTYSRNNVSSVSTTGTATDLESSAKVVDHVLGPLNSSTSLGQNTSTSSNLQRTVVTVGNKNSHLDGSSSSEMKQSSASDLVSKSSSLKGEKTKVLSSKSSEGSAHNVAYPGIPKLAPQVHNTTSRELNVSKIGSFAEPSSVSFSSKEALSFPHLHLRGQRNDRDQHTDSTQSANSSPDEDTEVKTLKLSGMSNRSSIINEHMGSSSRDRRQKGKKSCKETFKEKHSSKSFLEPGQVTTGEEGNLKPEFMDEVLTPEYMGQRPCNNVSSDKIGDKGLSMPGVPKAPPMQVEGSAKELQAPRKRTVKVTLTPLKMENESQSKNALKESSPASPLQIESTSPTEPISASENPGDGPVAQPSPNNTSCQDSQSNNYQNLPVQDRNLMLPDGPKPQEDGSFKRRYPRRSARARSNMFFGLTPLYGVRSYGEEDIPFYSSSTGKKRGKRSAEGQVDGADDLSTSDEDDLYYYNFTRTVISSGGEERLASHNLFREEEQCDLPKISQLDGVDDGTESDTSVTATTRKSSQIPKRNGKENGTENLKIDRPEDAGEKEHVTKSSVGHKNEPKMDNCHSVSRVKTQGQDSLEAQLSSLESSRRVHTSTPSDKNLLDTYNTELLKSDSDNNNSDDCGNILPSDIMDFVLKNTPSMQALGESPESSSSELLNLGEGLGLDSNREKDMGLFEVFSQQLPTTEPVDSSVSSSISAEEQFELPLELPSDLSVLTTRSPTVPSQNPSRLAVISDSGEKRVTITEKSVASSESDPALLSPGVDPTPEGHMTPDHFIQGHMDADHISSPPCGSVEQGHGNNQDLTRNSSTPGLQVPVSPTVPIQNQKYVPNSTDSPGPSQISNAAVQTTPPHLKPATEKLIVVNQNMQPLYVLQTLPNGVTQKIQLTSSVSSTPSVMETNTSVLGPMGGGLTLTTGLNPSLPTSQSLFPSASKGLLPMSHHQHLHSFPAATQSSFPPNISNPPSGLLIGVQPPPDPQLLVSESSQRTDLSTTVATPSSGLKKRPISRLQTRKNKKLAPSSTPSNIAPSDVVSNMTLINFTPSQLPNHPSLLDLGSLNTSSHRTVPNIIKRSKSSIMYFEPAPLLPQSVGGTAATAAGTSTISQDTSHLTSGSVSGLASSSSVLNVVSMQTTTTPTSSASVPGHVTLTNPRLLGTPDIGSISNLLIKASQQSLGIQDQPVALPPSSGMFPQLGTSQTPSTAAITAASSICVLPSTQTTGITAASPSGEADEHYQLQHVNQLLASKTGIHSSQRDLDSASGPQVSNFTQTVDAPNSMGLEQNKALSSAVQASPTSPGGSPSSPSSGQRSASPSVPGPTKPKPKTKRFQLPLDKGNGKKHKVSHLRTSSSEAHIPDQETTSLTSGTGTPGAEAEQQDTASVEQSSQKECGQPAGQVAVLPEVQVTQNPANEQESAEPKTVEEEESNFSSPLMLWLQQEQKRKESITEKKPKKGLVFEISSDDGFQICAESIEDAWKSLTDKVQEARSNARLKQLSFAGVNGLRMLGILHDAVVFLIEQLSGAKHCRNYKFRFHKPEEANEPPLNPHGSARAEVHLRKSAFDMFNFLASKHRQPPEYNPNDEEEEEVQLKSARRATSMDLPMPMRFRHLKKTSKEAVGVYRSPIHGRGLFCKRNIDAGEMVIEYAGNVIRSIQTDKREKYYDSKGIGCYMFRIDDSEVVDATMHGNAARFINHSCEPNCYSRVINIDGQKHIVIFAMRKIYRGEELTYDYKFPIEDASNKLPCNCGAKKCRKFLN
#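 Fluorescence polarization: 7 uM MLL-CXXC (stock) preincubated 5 min with compounds, then 50 nM fluorescein-HOX-A9 DNA (stock) added; 30 min ambient. Buffer 50 mM Tris-HCl pH 7.5, 50 mM NaCl, 1 mM DTT, 0.05% BSA.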
# Menin-MLL TR inh: displaces Texas Red mutant MLL peptide from human menin | O00255 | Menin + Texas Red MLL mutant peptide, fluorescence polarization | Potency, µM (top dose mostly 61.6 µM), without a hit: at the highest dose FP activity change, negative = inhibition, actives largely listed as inhibitors | actives 0.23% (n = 270,000) | AID 1768; active = well fitted inhibition curve with a large enough effect in the polarisation, with a control signal flat, not every such curve was filed as active; inconclusive = small, poorly fitted or top-dose-only effect, or effect the other way, or a change in a side signal; inactive = no such curve, though single readings can be large or run the other way; the % refers to the polarisation; note: potency is the fitted concentration of half-maximal effect; % of control where 0% means no effect
# CtBP-E1A blk: blocks the CtBP interaction with E1A. AlphaScreen GST-E1A/His-CtBP binding, 1536-well; hits give low values. activity change, % (test concentration not listed). actives 0.49% (n = 340,000). AID 651724; note: % is set by controls: 0 for no effect and ±100 for the full control effect
#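 Steps: dispense buffer (Tris pH 8.0, NaCl 300 mM, TCEP 1 mM, BSA, Tween 20); add 5X protein mix (GST-E1A, His-CtBP, 125 nM each); pin 23 nL compound; 2 h at 37 °C, dark; add 5X beads (50 ug/mL); 1 h; read.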
# Menin-MLL FL inh: menin-MLL binding inhibition, fluorescein peptide; Fluorescence polarization, fluorescein-MLL peptide displacement from menin; FP activity change, % at 61.4 µM; AID 1766; 290,000 tested, under 10 active; active = well fitted curve in the direction sought with a large enough effect in the polarisation, not every such curve was filed as active; inconclusive = small, poorly fitted or top-dose-only effect, or effect the other way, or a change in a side signal; inactive = no such curve, though single readings can be large or run the other way; the % refers to the polarisation; note: % of control where 0% means no effect
# * hit, by the source's call; ? = inconclusive; nt = not tested or not shown; [ ] = dose if it differs, or a comment. Cut-off read from the data, not from the text of the source, unless noted: active = activity change below about -65%; inconclusive = mostly about -30% to -63%; inactive = weaker than that.
SMILES,GLS inh,Six1-Eya2 blk,CXXC DNA block,Menin-MLL TR inh,CtBP-E1A blk,Menin-MLL FL inh
Cn1c(N)c(C(=O)COC(=O)c2cc(-c3ccco3)nc3ccccc23)c(=O)n(Cc2ccccc2)c1=O,nt,nt,29%,?,nt,?
Cc1csc(N=Nc2ccc(N(C)C)cc2)[n+]1[O-],0%,-77*,nt,nt,?,nt
CCN(CC)c1ccc(NC(=O)Nc2ccc(C(C)=O)cc2)cc1,16%,-15,-3%,?,-2,3
COc1cccc(/C=N\NC(=O)c2ccc(Cn3cc(Br)c([N+](=O)[O-])n3)o2)c1O,-1%,?,1%,?,-74*,38
O=C1C(NS(=O)(=O)c2cccs2)=C(N2CCN(c3cccc(C(F)(F)F)c3)CC2)C(=O)c2ccccc21,21%,-68*,0%,?,-80*,2
O=c1nc2s/c(=C\c3ccco3)c(=O)n2nc1Cc1ccc(F)cc1,1%,-81*,-29%,?,-80*,17
COc1ccc(CCn2c(=N)c(C(=O)NCc3ccco3)cc3c(=O)n4ccccc4nc32)cc1,1%,-75*,1%,-5%,-83*,14
CC1=C(C(=O)OC2CCCC2)C(c2c(F)cccc2Cl)CC(=O)N1 (centres undefined),8%,nt,nt,nt,nt,nt
CCN(CC)CCCNc1cc2n(c(=O)n1)CCc1cc(OC)c(OC)cc1-2,2%,-80*,14%,-6%,-69*,5
COc1cc(NCCCCCCN)c2ncccc2c1OC,5%,?,nt,nt,-71*,nt
Cn1c(=O)c2ccccc2n2c(=S)[nH]nc12,10µM*,-26,13%,-1%,-11,3
CCCCOc1ccc(C(=O)NCC(c2ccc(Cl)cc2)N2CCOCC2)cc1 (centres undefined),0%,nt,nt,nt,nt,nt
COC1OC(COC(=O)c2ccccc2)C(OC(=O)c2ccccc2)C1OC(=O)c1ccccc1 (centres undefined),-3%,1,1%,19%,15,1
Cc1cccc(CNC(=O)c2cnc3c(-c4cccc(C)c4)c(C)nn3c2C)c1,1%,nt,nt,nt,nt,nt
Cc1ccc(-c2ccc(/C=N\NC(=O)c3cc4c(ccc5ccccc54)o3)o2)cc1[N+](=O)[O-],1%,-2,3%,2%,3,0
CC1(C)S[C@@H]2[C@H](NC(=O)[C@@H](N)c3ccccc3)C(=O)N2[C@H]1C(=O)O[C@H]1OC(=O)c2ccccc21,-4%[20 µM],nt,2%[51.4 µM],-6%[24.8 µM],nt,2[24.8 µM]
Cn1ncc(Cl)c1C(=O)N/N=C/c1ccccn1,-7%,-80*,-11%,-3%,-75*,nt
NNC(=O)Cn1c(-c2nonc2N)nc2ccccc21,11%,1,2%,-1%,nt,7
O=C(CSc1cccc2cccnc12)Nc1ccc(S(=O)(=O)N2CCOCC2)cc1,-6%,-88*,-11%,nt,-93*,6
COCCN1CN(S(=O)(=O)c2ccccc2)c2nc3ccccc3nc21,5%,-82*,9%,-14%,-2,1
COc1cc2ncnc(NCCCN3CCOCC3)c2cc1OC,3%,0,-8%,nt,nt,7
O=C(N/N=C\c1cccc([N+](=O)[O-])c1O)C1COc2ccccc2O1 (centres undefined),21%,-88*,4%,?,-96*,0
O=C(Nc1ccccc1)c1nc2ccccc2s1,-8%,14,10%,-5%,26,nt
N#CCC(=O)Nc1ccc(C(=O)NNC(=S)NC2CCCCC2)cc1,18µM*,-2,nt,nt,-4,nt
O=C(NCc1ccccc1Cl)c1cnc(N2CCCCC2)c2ccccc12,-3%,nt,nt,nt,nt,nt
SMILES,GLS inh,Six1-Eya2 blk,CXXC DNA block,Menin-MLL TR inh,CtBP-E1A blk,Menin-MLL FL inh
COc1cc(NC(=O)CN2C(=O)COc3ccc(S(=O)(=O)N4CCCCC4)cc32)cc(OC)c1,-2%,?,-5%,40%,-73*,3
O=C(N/N=C/c1cc(Br)c(O)c(Br)c1O)c1ccc2c(c1)OCCO2,0%,-85*,24%,?,-97*,18
O=C(CCS(=O)(=O)c1ccccc1)N(Cc1cccnc1)c1nc2c(Cl)cccc2s1,-2%,nt,nt,nt,nt,nt
CCCCC(CC)CNC(=O)CCCc1nnc2n(CCC)c(=O)c3sccc3n12 (centres undefined),-2%,nt,nt,nt,nt,nt
O=C(NCCNC[C@@H](O)COc1ccc(O)cc1)N1CCOCC1,nt,nt,nt,9%[24.8 µM],nt,7
Cc1onc(-c2ccccc2)c1C(=O)NC(=S)NNC(=O)c1ccc(O)cc1,30%,-9,8%,?,-4,nt
COc1ccc(C2=Nn3c(nnc3-c3ccccc3OC)SC2)cc1OC,16%,-29,-6%,11µM*,?,5
Cc1cc(NC(c2cccnc2)c2ccc3cccnc3c2O)no1 (centres undefined),26%,-88*,?,-9%,-93*,0
CC(C)C[C@@H](COCc1ccc(Cl)cc1)N1CCN(C(=O)c2ccc(C(F)(F)F)cc2)CCC1=O,3%,-1,nt,nt,8,nt
Cc1ccc(NS(=O)(=O)c2ccc(/C=C/C(=O)O)cc2)cc1Cl,5%,9,1%,13%,0,0
COc1ccc(S(=O)(=O)Nc2cc(C)c(O)c(S(=O)(=O)c3ccccc3)c2)cc1,53%,-10,18%,7%,-8,2
CCOc1ccc(NC(=S)NCc2ccc3[nH]c(C)cc3c2)cc1,1%,-68*,7%,-13%,nt,-4
O=[N+]([O-])c1ccccc1/C=N/N1CCN(Cc2ccccc2)CC1,-3%,?,4%,-10%,-29,4
O=c1oc2cc(O)ccc2c2ccccc12,28%,-11,6%,-3%,-4,4
N#CC(C#N)=Cc1ccc(OC(=O)c2ccccn2)cc1,-27%,-68*,10%,-17%,?,9
COc1cc(SC#N)ccc1N=Cc1c(C)[nH]n(-c2ccc(C)c(C)c2)c1=O,11%,-66*,?,?,?,?
NS(=O)(=O)c1ccc(N=Nc2ccc(O)c3ncccc23)cc1,0%,-97*,?,?,nt,?
C/C(=N\Nc1cccc(C(=O)O)c1)c1cc2ccccc2o1,?,-10,13%,?,-13,-3
CC(=O)N1CCc2c(sc3c2c(=O)n(-c2ccc(C)cc2)c(=O)n3CC(=O)Nc2ccccc2)C1,-3%,nt,nt,nt,nt,nt
